HCMV NEC inh: inhibitors of HCMV UL50-UL53 nuclear egress complex interaction. HTRF UL50-UL53 interaction, normalized percent inhibition. inhibition, % (test concentration not listed). hit rate 0.15% among 190,000; in the data active = inhibition above about 27%, passing the limit was not always enough
Sa helicase inh: blocks Staphylococcus aureus DNA helicase | purified S. aureus helicase, fluorescence unwinding assay | inhibition, % (concentration not given with the values) | hit rate 0.05% among 120,000; in the data active = inhibition above about 25%, passing the limit was not always enough;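 note: 0% = mean of negative control wells and 100% = mean of positive control wells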
Sa growth 42C: S. aureus growth inhibition; S. aureus RN4220 growth, OD600, 20 h, 42 °C; stronger effect = lower value; relative growth, % (test concentration not listed); hit rate 0.53% among 170,000; AID 720641;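 active = relative growth at most 50% at the other temperature and 20+ points below 30 °C, or under 10% at both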
An asterisk follows results filed as active; x = not tested or not shown. Many of the other results were omitted from the sample, so hits are more common in it than they were.

SMILES	HCMV NEC inh	Sa helicase inh	Sa growth 42C
CC1=Nc2ccccc2Sc2c1c(=O)n(-c1ccccc1)c1ccccc21	2	13	1.8*
N#Cc1ccccc1-c1ccccc1C(=O)O	-6	6	103
CC(C)(C)c1ccccc1OCCCCCn1ccnc1	-20	3	-1.0*
CSc1nc(Nc2cccc(C)c2)c(C#N)c(-c2ccccc2)n1	48*	x	108
Nc1ccn([C@@H]2O[C@H](CO)[C@@H](O)C2O)c(=O)n1 (some centres undefined)	-24	x	96
O=C1NC(=O)C(=Cc2cc(Cl)c(OC(=O)c3ccccc3)c(Cl)c2)C(=O)N1	5	x	x
CN1c2cc(Cl)ccc2-c2nc(SCC(=O)Nc3cc(F)ccc3F)ncc2S1(=O)=O	78*	x	x
COc1cccc(NC(=O)Cn2ccc3c(OC)cccc3c2=O)c1	-24	-2	98
CNC(=O)Nc1ccc2snnc2c1	x	-4	92
COc1cccc(NC(=O)Cn2sc3ccccc3c2=O)c1	-20	12	-0.2*
CCc1c(C)sc2c1CCN(C(=O)Nc1cc(OC)c(OC)c(OC)c1)C2c1ccccc1 (centres undefined)	x	x	94
COc1ccc2c(c1)c1nc(SC)n(C)c(=O)c1n2C	1	15	97
N#Cc1c(N)n(Cc2ccccc2)c2nc3ccccc3nc12	-20	-3	111
Cc1n[nH]c(C)c1CCC(=O)O	1	5	108
COC(=O)c1cc(-c2ccc(OC)c(OC)c2)nc2c1cnn2C(C)C	-42	14	75
O=C(O)CC1(CC(=O)Nc2ccc(OC(F)(F)F)cc2)CCCC1	-9	x	94
O=C(CCc1ccsc1)Nc1nc2ccccc2[nH]1	-15	-12	85
COc1cc(C=C2C(=O)NC(=O)NC2=O)cc(Br)c1OCc1c(C)no[n+]1[O-]	7	-12	96
CN(CC(=O)NC(c1ccccc1)c1ccccc1)S(=O)(=O)c1ccc2c(c1)CCC(=O)N2	2	6	94
Cn1c(O)c(N=NC(=O)c2ccccc2)c2ccccc21	-17	6	93
Cc1cc(C)cc(OC(=O)c2cc(-c3ccc4c(c3)OCCO4)on2)c1	-7	x	1.7*
C=C1c2cccc(O)c2C(O)=C2C(=O)C3(O)C(O)=C(C(N)=O)C(=O)C(N(C)C)C3C(O)C12 (centres undefined)	104*	-26	4.3*
O=c1[nH]nc2ccc(Sc3ccccc3)nn12	-157	x	x
COC(=O)c1c(COc2ccccc2)n[nH]c1C	6	x	113
CCOC(=O)c1c(-c2ccccc2)csc1N	7	-12	103
SMILES	HCMV NEC inh	Sa helicase inh	Sa growth 42C
COc1cc(C=C2C(=O)NC(=O)NC2=O)ccc1Oc1ccc([N+](=O)[O-])cc1[N+](=O)[O-]	49*	x	x
Fc1ccc(Nc2nc3nonc3nc2Nc2cccc(C(F)(F)F)c2)cc1	-26	x	-1.0*
CN(C)c1ccc(C(c2cc3c(cc2O)OCO3)N2CCCCC2)cc1 (centres undefined)	2	6	0.9*
CN(C1CCCCC1)S(=O)(=O)c1ccc(C(=O)Nc2nnc(-c3cccnc3)o2)cc1	-36	8	2.3*
O=C1C2=C(NC3=C(C(=O)c4ccccc43)C23C(=O)Nc2ccccc23)c2ccccc21	-10	x	x
Cc1cc(C)cc(C(=O)NCC(c2ccc(N(C)C)cc2)N2CCCC2)c1 (centres undefined)	x	x	89
CO[C@@]1(NC(=O)CSCC#N)C(=O)N2C(C(=O)O)=C(CSc3nnnn3C)CSC21 (some centres undefined)	-35	x	-0.6*
COC(=O)c1sc(N)c(C(=O)OC)c1CSc1nncn1-c1ccccc1	-45	20	56
O=c1cc(-c2ccccc2)oc2cc(Cl)ccc12	-8	8	x
COc1ccc(-c2nnn(CC(=O)N(c3ccccc3)C(C(=O)NC3CCCC3)c3ccco3)n2)cc1 (centres undefined)	-6	17	48*
COC(=O)c1ccc(N2CCN(C)CC2)c(NC(=O)C(C)(C)Oc2ccc(Cl)cc2)c1	-31	10	92
Cc1ccc2c(c1)c1c3n2CCCNC3CCC1 (centres undefined)	-11	2	93
Cc1nc2c3cc(F)ccc3n(CCN3CCOCC3)c2s1	28	15	86
COc1ccc2c(ccc(/C=C3\Sc4ccccc4N3C)[n+]2C)c1	x	-222	4.7*
CC(=O)N/C(N)=N/c1nc2ccccc2s1	-28	20	94
C/C(=N\OC(=O)c1ccc(C(F)(F)F)cc1)c1cc[nH]c1	-24	13	91
Cc1ccc(NC(=O)CSc2nc3ccsc3c(=O)n2Cc2ccccc2F)cc1Cl	x	0	102
Cc1nccn1CC(=O)N1c2ccccc2Sc2ccccc21	2	6	-0.3*
CC(=O)NCC1CN(c2ccc(N3CCOCC3)c(F)c2)C(=O)O1 (centres undefined)	-12	x	x
N#Cc1c(NS(=O)(=O)c2ccccc2)n(-c2ccccc2)c2nc3ccccc3nc12	-42	-7	107
O=C(Nc1ncc(Cc2ccccc2Cl)s1)c1ccco1	-18	-8	x
CCOC(=O)CCN1C(=O)/C(=C/c2ccccc2OC)SC1=S	0	2	x
CCN(CCCNC(=O)CCC(=O)N1Cc2cccc(OC)c2Oc2ncccc21)Cc1ccccc1	-26	x	x
